The text below walks through data of the OligoGym collection.

What all share (experiment): pooled miR-30 sensor sort-seq; sequence = guide strand
What all share (conditions): shRNA

The target of test [1] is MIB1.
Test [2] has as its target MFRP.
Test [3] has as its target MIA.
Test [4] deals with MFNG.
In test [5] the target is MMADHC.
The target of test [6] is MOBKL1B.
Test [7] addresses MPG.
For test [8], the target named is MRC1L1.
The target of test [9] is MTX3.
Test [10] deals with MUL1.
The target in test [11] is MUDENG.
Test [12] has as its target MUM1L1.
Note: reference of the scale not given here.

As to TTCCTTATGACACTTTGCCAGT, the sensor-assay potency score (higher = more potent) in [1] is -1. As to TTTACATCCACATCTGGTCTTT, the sensor-assay potency score (higher = more potent) in test [1] turned out to be 0.23. For the sequence TTGCAGAACTCGGTCTTGCTCG, the sensor-assay potency score (higher = more potent) in test [2] was -0.303.

TTAACTCATCAGAACTTCCAAC: in test [1], the sensor-assay potency score (higher = more potent) is -0.501. Take TCAGGGTCTGGTCCTCTCGGAC: the sensor-assay potency score (higher = more potent) in [3] is -1.41. Take TGTCCTAAACAGCACAGCCAGC: in test [2], the sensor-assay potency score (higher = more potent) was -1.58. Consider TTCAACTACTGCTCGACACTGC, for which, in test [1], the sensor-assay potency score (higher = more potent) was 0.708. Take TGAATGGTCAGGAATCGGCAGT: the sensor-assay potency score (higher = more potent) in test [3] was -0.833. On to TTGTCATCGCTGCCATCGGTGC, for which, in test [2], the sensor-assay potency score (higher = more potent) was -1.66. Turning to ATTTGTCTGTCTTCACATCGAC, the sensor-assay potency score (higher = more potent) in [3] was -0.34. Turning to TCAAACTTGCACTCGTCCTGAG, the sensor-assay potency score (higher = more potent) in [2] came to 0.173. With TCTTGCAGGACAGAGCTGGGTG, in test [4], the sensor-assay potency score (higher = more potent) is -0.336. In [1], TTTAGCAACATCTCCATTGGCA yielded a sensor-assay potency score (higher = more potent) of 0.277. With TGGTCCTCTCGGACAATGCTAC, the sensor-assay potency score (higher = more potent) in test [3] was -1.39. Regarding TAGTAATCTCCCTGAACGCTGC, the sensor-assay potency score (higher = more potent) in [3] was -0.496.

In the case of ATTGGTATTATCCTTGTCCTTT, the sensor-assay potency score (higher = more potent) in test [1] is -0.409. Take TGTAGTTCTATGCTGTGTCCGG: in test [2], the sensor-assay potency score (higher = more potent) is -0.086. TTGTGTTACAGTCAGAATCATT: in [5], the sensor-assay potency score (higher = more potent) is -1.32. Still for that read-out and setting: with TTTGCCATTAGCTACTTCTGGA the figure was -0.35.

In the case of TAATTCTTGAAGAGGTGCCAGC, the sensor-assay potency score (higher = more potent) in test [6] is -0.967. Still for that read-out and setting: in the case of TATGTGATAACAACAAGAGTGG it was -0.235. Take TCTAGCTGGTCGCTGCTTCTTT: in [7], the sensor-assay potency score (higher = more potent) is -0.646.

Regarding TTTCTGAACAATCCTATCCAAA, in test [8], the sensor-assay potency score (higher = more potent) is -1.03. Same read-out and setting: in the case of TTATAGATTAAAAATTGCCTGG it was -0.0737.

Regarding TTTAGGAAACCGTACTTTGTAA, in test [9], the sensor-assay potency score (higher = more potent) was -0.773. TTTCTTTAACAGACCGCACAGC: the sensor-assay potency score (higher = more potent) in test [10] is -0.894. As for TTAGATAGTACTGCATGCCTTG, the sensor-assay potency score (higher = more potent) in test [10] was -0.152.

Turning to TAATCTAAGTTCAAAGAGCAGT, in [11], the sensor-assay potency score (higher = more potent) was -0.489. Same read-out and setting: with AAAAACTTGAACTGAATGCTGA the figure was -0.0187; with TTATTCTTAGTTGTACTTCTTC, 0.0203.

On to TTATTGATGCGTGAACAGCTAT, for which the sensor-assay potency score (higher = more potent) in [11] is -0.441. Take ATACACGGTCTCTAGACCCAGA: the sensor-assay potency score (higher = more potent) in test [10] was -0.85. The same measure, in the same setting: with TTGCAGTTTTCCACAAACTGGC the figure was -0.401. With TTAGTGATCTTCCATAGGCAGT, the sensor-assay potency score (higher = more potent) in [12] was -1.42. For the sequence TATTTGATTGCAGACTTCTTGT, the sensor-assay potency score (higher = more potent) in test [12] came to 0.00671. For the sequence TTCTATAACAGCATAAGGCACG, the sensor-assay potency score (higher = more potent) in test [10] was -0.579.
